# NLRP3 yeast inh – NALP3 inhibition in yeast. Yeast reconstituted NLRP3/ASC/caspase-1, beta-gal luminescence, 24 h. inhibition, % at 10 µM. 330,000 compounds, 0.39% hits. AID 2825;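 active means inhibition of 50% or more; inactive means inhibition below 50%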;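 further: plate controls were induced DMSO wells for no effect and uninduced yeast grown without galactose for full effect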
# tim23-1 inh – inhibits growth of tim23-1 mutant yeast; 330,000 compounds, 1.3% hits; S. cerevisiae tim23-1 growth, BacTiter-Glo luminescence, 24 h; inhibition, % at 20 µM;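 active means growth inhibition of the mutant yeast at or above 50%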;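 further: temperature-sensitive mutant grown at 25 °C; plate controls were DMSO-treated mutant yeast for no effect and medium wells lacking yeast for full effect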
# tim10-1 inh – growth inhibitors of tim10-1 mutant yeast; inhibition, % at 20 µM; AID 463190; 330,000 compounds, 2.2% hits; S. cerevisiae tim10-1 ts strain growth, BacTiter-Glo, 24 h;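 active means inhibition of at least 40%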;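 further: mutant grown at 25 °C; 0% = DMSO wells with yeast and 100% = wells holding no yeast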
# TIM10 inh – TIM10 yeast growth inhibition; 330,000 compounds, 1.4% hits; S. cerevisiae TIM10 strain growth, BacTiter-Glo luminescence, 24 h; inhibition, % at 10 µM;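 active means inhibition of 40% or more at the single tested concentration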;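 further: wild-type TIM10 isogenic control strain grown at permissive 25 °C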
# NALP1 yeast inh – inhibitors of NALP1 inflammasome in yeast; S. cerevisiae NALP1/ASC/caspase-1 growth, X-gal OD620, 72 h; inhibition, % at 10 µM; 280,000 compounds, 0.61% hits; AID 2071; in the data active means inhibition mostly above about 24%, no sharp cut-off; inactive means mostly below about 32%
# * hit, by the source's call; / = no result shown; ! = not confirmed by another sample. Compounds with a hit are over-represented: about 4% of the library has one in this group of screens.
SMILES,NLRP3 yeast inh,tim23-1 inh,tim10-1 inh,TIM10 inh,NALP1 yeast inh
COc1ccccc1OCC(=O)NCCSCc1cccc(Cl)c1,31.7,21.6,22.2,-4.1,48.3*
COc1cccc(C2=NC(C)(C)NC(c3ccccc3O)C2)c1 (centres undefined),21.6,32.6,30.0,26.9,16.3*
COc1ccccc1NC(=O)C(C(C)C)N1C(=O)c2ccccc2C1=O (centres undefined),8.7,32.6,24.2,11.7,20.0
O=C(Nc1ccccc1Cl)Nc1ccccc1Cl,-4.4,0.3,7.6,-10.1,/
CCN(CC(=O)Nc1ccccc1OC)C(=O)c1ccc(NS(=O)(=O)c2ccc(C(C)=O)cc2)cc1,15.6,-3.2,-9.9,-6.0,43.6*
COc1ccccc1OCC(=O)NCCSCc1ccccc1Cl,12.8,11.8,5.7,-17.9,50.8*
CCOC(=O)c1c(NC(C)=O)sc2c(OCC(O)CNC(C)(C)C)c(Br)ccc12 (centres undefined),15.1,-13.6,18.5,3.8,26.1*
O=P(O)(CCc1ccccn1)CN1CCOCC1,4.9,10.7,-14.9,-2.3,39.0*
CC(C)Cc1nnc(NC(=O)CCC(=O)NC2CC2)s1,13.8,5.8,4.9,12.5,37.6*
Clc1ccc(-c2nc(-c3ccccn3)no2)cc1Cl,17.6,5.7,-0.5,14.6,32.3*
Cc1ccc(OCC(=O)N(c2ccccn2)C2CCCCC2)c(C)c1,9.2,35.9,30.9,14.4,43.6*
CCCCCCOc1ccc(/C(C)=N/NC2=NCCN2)cc1,29.4,47.6,-120.1,-41.3,87.6*
COc1ccc(/C=C2\N=C(C)OC2=O)cc1[N+](=O)[O-],2.2,18.0,22.3,17.1,39.1*
COC(=O)c1cc(NC(=O)c2ccccc2)c(=O)oc1C/C=N\OCc1ccc(Cl)cc1Cl,19.9,29.6,31.6,14.8,42.5*
COc1ccc(CCNC(=O)CSc2nc3[nH]ncc3c(=O)n2-c2ccccc2OC)cc1OC,-1.7,2.8,-1.3,-0.4,34.7*
O=C(Nc1ccc(Oc2cccnc2)cc1)C1CCN(Cc2cccc(Cl)c2)CC1,25.4,-20.2,20.6,-22.0,35.9*
Cc1cn2c(=O)c(C(=O)N3CCN(c4ccccc4F)CC3)cnc2s1,3.1,-0.4,4.2,-4.7,/
COc1ccc(OC)c(NS(=O)(=O)Cc2ccccc2)c1,8.9,-5.2,9.1,-23.3,42.0*
CC(=O)N1CCN(c2ccccc2NC(=O)COc2cc(C)ccc2C(C)C)CC1,8.5,37.1,29.6,15.1,-1.5
COc1cccc(Cn2nnc(C(=O)Nc3cc(Cl)ccc3OC)c2N)c1,3.7,23.7,10.6,15.4,40.4*
COc1ccc(/C=C/C(=O)NCCSCc2ccco2)cc1OC,10.2,15.2,8.0,10.1,38.8*
Cc1onc(-c2ccccc2)c1C(=O)Nc1ccnn1C1CCCCC1,3.2,25.3,16.1,5.3,31.5*
COc1ccc(C(=O)/C=C/c2ccc(N3CCCCC3)c([N+](=O)[O-])c2)cc1,11.6,20.3,13.3,18.4,25.1
CN(C)S(=O)(=O)c1ccc(C(=O)OCC(=O)N2CC3(C)CC2CC(C)(C)C3)cc1 (centres undefined),17.9,15.7,14.1,14.6,/
COc1ccc(OCC(=O)Nc2nc3c(s2)CCCC3)cc1,40.6,9.3,1.0,-2.2,-5.4
SMILES,NLRP3 yeast inh,tim23-1 inh,tim10-1 inh,TIM10 inh,NALP1 yeast inh
CN1CCN(S(=O)(=O)c2ccc(NC(=S)NC(=O)C(C)(C)C)cc2)CC1,16.9,28.4,23.5,-0.3,79.9*
CCOc1cc(CNCC(C)C)cc(Cl)c1OCc1ccccc1,30.8,7.3,-16.5,12.7,36.1*
COc1ccc(C(=O)n2nc(C#N)c(C#N)c2N)cc1,17.6,-6.8,-12.0,-4.3,37.0*
CC(=O)Nc1ccc(NC(=S)NC(=O)C2CCCC2)cc1,0.9,31.2,33.4,4.4,32.1*
O=c1oc(-c2cccc(Cl)c2)nc2c1cnn2-c1ccccc1,10.6,46.0,24.1,33.6,12.7
Cc1nonc1NC(=O)CSc1nnc(-c2ccoc2C)n1-c1cccc(Cl)c1,0.8,13.8,17.5,17.9,44.5*
O=C(NC(=S)Nc1cccc([N+](=O)[O-])c1)c1ccco1,16.6,12.7,14.3,9.7,3.1
CCCCNC(=O)CCn1c(=O)c2ccccc2n(CC(=O)NCCc2ccc(OC)c(OC)c2)c1=O,-5.2,-1.1,-6.5,-1.0,4.3
Cc1c(O)c(CN2CCCC2)cc2c1oc(=O)c1ccccc12,1.4,19.8,27.6,20.9,-5.9
O=C(/C=C/c1cccc(Br)c1)c1ccc2c(c1)OCO2,28.9,26.4,21.5,23.7,-1.6
COc1ccc(OC)c(-c2csc(NC(=O)Cc3ccccc3OC)n2)c1,9.3,39.9,10.6,11.0,10.7
CN(C)c1ccc(/C=C(\C#N)C(=O)c2ccccc2)cc1,/,/,/,/,36.6*
CCOc1cc(CNCCO)cc(Br)c1OCc1ccccc1Cl,14.5,2.8,5.5,12.7,31.9*
CC(C)NC(=O)CC(c1ccccc1)c1cc(Br)ccc1O (centres undefined),0.8,12.3,23.0,13.1,40.5*
Cc1noc2ncnc(Oc3cc(Cl)ccc3Cl)c12,-35.1,3.7,-7.2,8.3,20.9*
Oc1ccccc1CN1CCCC(N2CCc3ccccc3C2)C1 (centres undefined),19.9,4.9,-15.0,-1.0,22.3
Cc1ccccc1Nc1nnc(SCc2cc(=O)n3ccsc3n2)s1,-0.9,2.8,30.7,21.0,26.7*
CC(=O)NNC(=O)c1[nH]c2ccc(Br)cc2c1-c1ccccc1,11.7,10.5,18.9,12.9,-6.2
COc1ccc(OC)c(NC(=O)CS(=O)(=O)Cc2ccccc2)c1,8.7,-2.5,-7.0,7.8,39.1
COc1ccccc1C(=O)NCCC(=O)Nc1ccc(S(=O)(=O)N2CCC(C)CC2)cc1,-6.3,22.2,16.1,4.9,/
Cc1ccc(C(=O)CCc2ccc(N)cc2)cc1,31.1,24.6,13.2,30.7,19.2
NNC(=O)COc1ccc(F)cc1,10.1,10.2,8.5,3.8,16.8
COc1ccccc1CNC(=O)COC(=O)c1ncc(Cl)c(Cl)c1Cl,12.4,3.0,10.3,3.8,/
Cc1c(-c2ccc(F)cc2)[n+](=O)c(-c2ccc(F)cc2)c(C)n1[O-],19.7,7.3,3.9,-1.0,41.9*
Cc1ccc(S(=O)(=O)/N=c2\ccc(Cl)cn2C(F)F)cc1,-5.2,11.7,20.2,2.5,37.6*
Cc1ccc(S(=O)(=O)c2nc(-c3ccccc3)oc2N2CCC(C(N)=O)CC2)cc1,10.6,5.5,7.5,9.1,33.9*
Cc1ccccc1C(=O)N1CCC(C(=O)NN2C(=O)NC3(CCC(C)CC3)C2=O)CC1 (centres undefined),12.2,13.6,7.7,20.4,/
O=C(/C=C/c1ccccc1)Nc1scc(-c2ccccc2)c1C(=O)O,/,/,/,/,9.2

# From PubChem BioAssay
